From PubChem BioAssay come the findings set out here.

The nature of assay [1]: small molecules captured by biotinylated probe aFSTL3 – biochemical, small-molecule microarray, fluorescence 635/667, stem cell growth factor project, primary screen (AID 1064).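 Also: measures binding of the biotinylated anti-FSTL3 antibody to printed compounds.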 As to conditions: higher = more signal.
The nature of assay [2]: binders from COS7 lysate, DM2A8 probe, primary screen, torsin A project, cell lysate, small-molecule microarray, fluorescence 635/667 (AID 1065). As to conditions: higher = more signal, COS7 lysate expressing mutant human TOR1A.
The nature of assay [3]: small molecules captured by biotinylated probe aFGF2 – biochemical, small-molecule microarray, fluorescence 635/667, stem cell growth factor project, primary screen (AID 1067).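 Also: measures binding of biotinylated aFGF2 protein to printed compounds on slides; z-score merges feature fluorescence and signal-to-noise across triplicate slides.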 As to conditions: higher = more signal.
Assay [4] can be described thus: small molecules captured by biotinylated probe aFGF10 – biochemical, small-molecule microarray, fluorescence 635/667, stem cell growth factor project, primary screen (AID 1071).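 Also: score merges 667 nm spot intensity and signal to noise from triplicate slides.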 As to conditions: higher = more signal.
Assay [5] has as its target Neurogenic locus notch homolog protein 2 (Homo sapiens) (UniProt Q04721). The assay can be described thus: small molecules binding Notch2 protein – biochemical, small-molecule microarray, 635 nm fluorescence, stem cell growth factors, primary screen (AID 1073). Particulars: higher = more signal.
Assay [6] deals with Pro-neuregulin-1, membrane-bound isoform (Homo sapiens) (UniProt Q02297). Briefly: small molecules binding neuregulin-1 protein – biochemical, small-molecule microarray, fluorescence 635/667, psychiatric disease protein project, primary screen (AID 1075).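 Also: score combines 667 nm spot fluorescence with signal to noise.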 Particulars: NRG1 binding, 635 nm fluorescence, higher = more signal.
Chain of Pro-neuregulin-1, membrane-bound isoform (Homo sapiens) (Q02297 whole entry, looked up, the tested form may be a part, canonical isoform): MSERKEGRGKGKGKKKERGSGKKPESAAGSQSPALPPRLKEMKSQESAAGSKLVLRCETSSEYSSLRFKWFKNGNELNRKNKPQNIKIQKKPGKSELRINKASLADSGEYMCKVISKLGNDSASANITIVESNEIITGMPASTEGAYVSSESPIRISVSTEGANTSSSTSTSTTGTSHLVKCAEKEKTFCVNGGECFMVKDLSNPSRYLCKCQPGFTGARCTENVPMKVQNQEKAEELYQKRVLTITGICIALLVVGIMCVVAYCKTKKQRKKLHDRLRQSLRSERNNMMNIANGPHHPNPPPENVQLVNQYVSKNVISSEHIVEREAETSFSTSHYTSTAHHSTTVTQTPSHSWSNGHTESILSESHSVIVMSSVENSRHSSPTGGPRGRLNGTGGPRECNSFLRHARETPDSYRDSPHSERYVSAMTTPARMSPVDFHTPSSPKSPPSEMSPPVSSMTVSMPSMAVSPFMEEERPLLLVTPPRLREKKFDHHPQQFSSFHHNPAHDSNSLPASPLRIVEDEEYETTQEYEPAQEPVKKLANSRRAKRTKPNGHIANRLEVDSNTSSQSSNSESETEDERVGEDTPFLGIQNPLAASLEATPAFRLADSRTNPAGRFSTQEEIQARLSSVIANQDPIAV
For assay [7], the system named is Neuregulin-1 EGF-like domain. The assay can be described thus: small molecules binding NRG1 EGF domain – biochemical, small-molecule microarray, 635 nm fluorescence, primary screen (AID 1081).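 Also: binding of the protein to compounds printed on small-molecule microarray slides.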 Particulars: higher = more signal.
The nature of assay [8]: FRG1 expression reporter modulators in myotubes – cell-based, C2C12 myotubes, firefly/Renilla luciferase, luminescence, FRG1 inhibition for FSHD, primary screen (AID 1084). Particulars: FRG1 promoter luciferase, higher = more signal, called active from +8 up or from −8 down.
Assay [9] is described as follows: small molecules captured by biotinylated probe aFST – biochemical, small-molecule microarray, fluorescence 635/667, stem cell growth factor project, primary screen (AID 1086).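 Also: score merges 667 nm fluorescence with signal-to-noise of each printed compound spot.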 As to conditions: higher = more signal.
Assay [10] is described as follows: binders of probe aHhip on microarray, primary screen, stem cell growth factor project, biochemical, small-molecule microarray, fluorescence 635/667 (AID 1087).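 Also: score merges spot fluorescence at 667nm with spot signal to noise ratio.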 As to conditions: higher = more signal.
For assay [11], the system named is PRMT1 (protein arginine N-methyltransferase 1). Briefly: small molecules binding arginine methyltransferase PRMT1 – biochemical, small-molecule microarray, 635 nm fluorescence, primary screen (AID 1088).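 Also: binding of Prmt1 protein to compounds spotted on small-molecule microarray slides.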 Particulars: higher = more signal.
Assay [12] can be described thus: growth effects on S. cerevisiae YJM789 – YJM789 clinical isolate, OD600, 24 h, basal, primary screen (AID 1089).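 Also: growth of clinical yeast isolate S. cerevisiae YJM 789 seeded 1000 cells per well; test concentration not given here.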 As to conditions: higher = more signal, called active from +8 up or from −8 down.
Assay [13] can be described thus: S. pombe growth modifiers, basal conditions – strain 972, OD600, 24 h, no modulator, primary screen (AID 1090).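 Also: basal condition with compound alone and no growth modifier present; test concentration not given here.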 Particulars: S. pombe 972 growth, higher = more signal, called active from +8 up or from −8 down.
A short description of assay [14]: budding yeast growth modifiers under rapamycin – strain BY4716, OD600, 96 h, primary screen (AID 1091). Also: test concentration not given here. Particulars: S. cerevisiae BY4716 + rapamycin, higher = more signal, called active from +8 up or from −8 down.
Assay [15] addresses Torsin-1A-interacting protein 2 (Homo sapiens) (UniProt Q8NFQ8). The assay can be described thus: small molecules binding lysate-expressed LULL1 – cell lysate, human LULL1 lysate, 635/667 nm fluorescence, primary screen (AID 1092).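 Also: probe is lysate of COS7 cells overexpressing human LULL1; score merges per-feature 667 nm fluorescence with signal-to-noise.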 Particulars: small-molecule microarray, hLULL1 lysate binding, 635 nm fluorescence; higher = more signal.
Assay [16] can be described thus: optical density change of DRC41 E. coli – strain DRC41, OD650, 24 h, E. coli filamentation project, primary screen (AID 1093).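 Also: MC1000 strain lacking acrAB efflux and sulA so SOS filamentation is blocked; test concentration not given here.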 Particulars: E. coli DRC41 growth, higher = more signal, called active from +8 up or from −8 down.
A short description of assay [17]: probe aLefty2 binding to arrayed compounds – biochemical, biotinylated probe, 635/667 nm fluorescence, primary screen (AID 1094).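 Also: score merges spot fluorescence near 667 nm with spot signal-to-noise ratio.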 As to conditions: small-molecule microarray, higher = more signal.
In assay [18] the test system is Noggin (protein binding on small-molecule microarray). The assay can be described thus: small molecules binding Noggin protein – biochemical, 635/667 nm fluorescence, primary screen (AID 1095).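 Also: score merges 667 nm feature fluorescence with signal to noise over triplicate slides.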 Particulars: 635 nm fluorescence, higher = more signal.
Assay [19] addresses Neurogenic locus notch homolog protein 3 (Homo sapiens) (UniProt Q9UM47). Briefly: small molecules binding NOTCH3 protein – biochemical, 635/667 nm fluorescence, primary screen (AID 1096). As to conditions: small-molecule microarray, 635 nm fluorescence, higher = more signal.
Assay [20] in a line: probe aEGFR binding to arrayed compounds – biochemical, biotinylated probe, 635/667 nm fluorescence, primary screen (AID 1097).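 Also: probe is a biotinylated anti-EGFR antibody binding compounds printed on slides; score combines fluorescence near 667 nm and signal to noise of each spot.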 As to conditions: small-molecule microarray, higher = more signal.

The source made the active and inactive calls.

Chain of Neurogenic locus notch homolog protein 2 (Homo sapiens) (Q04721 whole entry, looked up, canonical isoform): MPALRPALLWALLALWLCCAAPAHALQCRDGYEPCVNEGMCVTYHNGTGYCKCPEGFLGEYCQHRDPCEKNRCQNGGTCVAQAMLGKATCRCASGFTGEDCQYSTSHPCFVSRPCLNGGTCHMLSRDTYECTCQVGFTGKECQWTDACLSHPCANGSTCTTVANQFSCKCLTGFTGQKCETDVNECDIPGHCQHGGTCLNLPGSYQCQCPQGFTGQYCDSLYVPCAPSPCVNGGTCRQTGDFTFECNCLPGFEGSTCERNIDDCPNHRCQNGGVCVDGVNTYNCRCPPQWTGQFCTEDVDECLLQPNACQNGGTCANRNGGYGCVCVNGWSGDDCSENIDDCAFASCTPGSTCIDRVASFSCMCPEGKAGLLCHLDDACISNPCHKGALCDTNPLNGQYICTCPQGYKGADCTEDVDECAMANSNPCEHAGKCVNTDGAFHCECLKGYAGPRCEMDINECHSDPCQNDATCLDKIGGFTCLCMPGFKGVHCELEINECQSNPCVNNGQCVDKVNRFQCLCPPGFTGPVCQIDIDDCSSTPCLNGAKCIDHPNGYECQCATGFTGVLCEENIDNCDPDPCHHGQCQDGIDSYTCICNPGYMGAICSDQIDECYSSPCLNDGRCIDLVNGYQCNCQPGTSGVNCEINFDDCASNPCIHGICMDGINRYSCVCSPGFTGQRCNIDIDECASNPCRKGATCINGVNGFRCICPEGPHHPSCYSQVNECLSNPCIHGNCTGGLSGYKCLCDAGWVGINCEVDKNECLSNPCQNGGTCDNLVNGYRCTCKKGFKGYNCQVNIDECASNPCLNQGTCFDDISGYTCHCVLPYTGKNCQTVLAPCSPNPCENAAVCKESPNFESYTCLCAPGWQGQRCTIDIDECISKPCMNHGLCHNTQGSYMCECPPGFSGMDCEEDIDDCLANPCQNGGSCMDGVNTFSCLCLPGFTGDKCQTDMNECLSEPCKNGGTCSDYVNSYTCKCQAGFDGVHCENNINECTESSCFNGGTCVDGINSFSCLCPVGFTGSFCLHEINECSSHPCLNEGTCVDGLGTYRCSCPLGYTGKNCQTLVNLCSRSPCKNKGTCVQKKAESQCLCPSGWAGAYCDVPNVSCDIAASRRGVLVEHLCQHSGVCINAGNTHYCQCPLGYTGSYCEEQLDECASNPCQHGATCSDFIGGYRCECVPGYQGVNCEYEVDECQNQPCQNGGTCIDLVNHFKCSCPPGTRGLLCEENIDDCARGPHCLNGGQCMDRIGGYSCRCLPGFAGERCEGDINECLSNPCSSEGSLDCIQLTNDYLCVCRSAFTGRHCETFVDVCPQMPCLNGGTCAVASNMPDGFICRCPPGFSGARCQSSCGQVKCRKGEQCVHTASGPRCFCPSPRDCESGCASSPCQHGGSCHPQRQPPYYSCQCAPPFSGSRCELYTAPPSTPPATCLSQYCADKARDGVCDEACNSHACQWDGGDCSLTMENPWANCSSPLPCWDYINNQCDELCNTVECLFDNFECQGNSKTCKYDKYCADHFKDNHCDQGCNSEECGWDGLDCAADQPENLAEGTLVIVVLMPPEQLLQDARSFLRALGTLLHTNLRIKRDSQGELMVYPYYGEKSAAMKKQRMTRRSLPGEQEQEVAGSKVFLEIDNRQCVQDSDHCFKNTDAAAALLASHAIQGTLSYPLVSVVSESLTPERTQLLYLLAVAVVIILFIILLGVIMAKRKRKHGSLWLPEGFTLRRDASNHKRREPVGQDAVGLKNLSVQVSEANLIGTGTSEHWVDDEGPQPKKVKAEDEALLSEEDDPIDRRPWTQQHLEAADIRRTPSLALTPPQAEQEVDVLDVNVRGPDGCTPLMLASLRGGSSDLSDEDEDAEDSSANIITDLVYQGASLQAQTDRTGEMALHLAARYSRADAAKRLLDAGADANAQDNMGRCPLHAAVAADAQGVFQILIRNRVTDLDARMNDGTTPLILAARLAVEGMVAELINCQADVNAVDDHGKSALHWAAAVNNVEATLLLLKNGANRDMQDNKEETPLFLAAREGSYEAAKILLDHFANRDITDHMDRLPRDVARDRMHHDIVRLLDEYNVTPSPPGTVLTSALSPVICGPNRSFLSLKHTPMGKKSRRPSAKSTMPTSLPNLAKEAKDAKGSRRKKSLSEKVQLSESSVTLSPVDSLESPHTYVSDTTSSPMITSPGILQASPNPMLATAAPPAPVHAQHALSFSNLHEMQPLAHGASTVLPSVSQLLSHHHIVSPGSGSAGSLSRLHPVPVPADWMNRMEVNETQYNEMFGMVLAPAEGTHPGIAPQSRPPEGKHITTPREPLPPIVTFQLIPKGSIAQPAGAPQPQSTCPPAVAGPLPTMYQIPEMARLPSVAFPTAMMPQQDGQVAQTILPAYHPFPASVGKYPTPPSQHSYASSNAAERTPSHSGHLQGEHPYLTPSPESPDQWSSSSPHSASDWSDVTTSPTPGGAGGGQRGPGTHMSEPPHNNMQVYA
Chain of Torsin-1A-interacting protein 2 (Homo sapiens) (Q8NFQ8 whole entry, looked up): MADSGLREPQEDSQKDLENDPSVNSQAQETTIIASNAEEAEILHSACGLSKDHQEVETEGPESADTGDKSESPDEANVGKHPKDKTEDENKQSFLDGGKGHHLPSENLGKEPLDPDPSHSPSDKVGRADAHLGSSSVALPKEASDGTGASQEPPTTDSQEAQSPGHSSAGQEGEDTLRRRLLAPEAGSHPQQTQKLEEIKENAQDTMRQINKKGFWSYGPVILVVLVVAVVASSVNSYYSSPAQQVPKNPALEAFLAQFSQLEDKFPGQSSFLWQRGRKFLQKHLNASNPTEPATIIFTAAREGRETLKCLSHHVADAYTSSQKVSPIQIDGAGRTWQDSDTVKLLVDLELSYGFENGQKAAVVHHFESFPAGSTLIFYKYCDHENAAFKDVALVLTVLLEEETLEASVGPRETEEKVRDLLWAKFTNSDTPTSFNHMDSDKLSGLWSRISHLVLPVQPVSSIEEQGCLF

As for `O=C1c2ccccc2[C@](Cc2ccccc2I)(C(=O)O)[C@H](c2ccc(CO)cc2)N1Cc1ccccc1Cl`, the composite z-score is 0.668 in [1]; 0.651 in assay [2]; -0.0301 in [3]; 0.0635 in assay [4]; 0.268 in assay [5]; 0.955 in assay [6]. In addition, the composite z-score was 0.819 in assay [7]; 0.43 in assay [9]; -0.0994 in assay [10]; 1.21 in assay [11]; 1.82 in assay [15]; 0.0678 in [17]. Also, the composite z-score in assay [18] was -0.168; in assay [19] it was 0.239; in [20], -0.104. Also, the z-score is 0.17 (inactive) in assay [8]; -0.818 (inactive) in assay [12]; -1.53 (inactive) in assay [13]; -1.19 (inactive) in [14]; 1.13 (inactive) in [16].
Consider `C=C(C(=O)CC[C@@H](OC(C)=O)c1ccccc1OCCO)C(C)C`, for which the composite z-score in [1] is -0.354; in assay [2], -0.363; in assay [3], -0.133; in assay [4], 0.664; in assay [5], -0.553; in assay [6], -0.267. Moreover, the composite z-score is -0.29 in assay [7]; -0.575 in assay [9]; -0.0994 in assay [10]; 0.526 in [11]; -0.0719 in assay [15]; -0.2 in assay [17]. The composite z-score in [18] is -0.0776; in assay [19], 0.232; in [20], -0.249. In addition, the z-score was -2.13 (inactive) in [8]; -6.28 (inactive) in assay [12]; -20.5 (active) in assay [13]; -2.44 (inactive) in [14]; 1.27 (inactive) in [16].
With `COc1ccc([Si](C)(C)[C@@H]2[C@@H](CC(=O)N3CCC[C@H]3CO)O[C@]3(C(=O)N(Cc4ccc(N5CCC5=O)cc4)c4ccccc43)[C@H]2C)cc1`, the composite z-score is -0.142 in assay [1]; 0.783 in assay [2]; -0.071 in assay [3]; 0.66 in [4]; 0.747 in assay [5]; 0.583 in assay [6]. For the same compound, the composite z-score in assay [7] is 1.07; in [9], 0.187; in assay [10], 0.245; in assay [11], 1.55; in [15] it was 2.12; in assay [17] it was -0.166. Further, the composite z-score in assay [18] amounted to 1.16; in assay [19] it was 0.708; in [20], 0.0408. Also, the z-score in assay [8] is -1.17 (inactive); in assay [12], -0.556 (inactive); in assay [13], -0.228 (inactive); in assay [14] it was -0.69 (inactive); in assay [16], 0.673 (inactive).
On to `COC(=O)c1c2oc(c1C(=O)OC)C(=O)N[C@@H](C(C)C)Cn1nncc1C1(CCCCC1)NC(=O)N[C@H](CO)CC2`, for which the composite z-score in assay [1] was -0.07; in assay [2], 0.178; in [3] it was -0.129; in assay [4], 0.147; in assay [5], -0.294; in assay [6], 0.969. In addition, the composite z-score in assay [7] was 0.625; in [9] it was -0.103; in [10] it was 0.0373; in [11], -0.143; in [15], 2.02; in assay [17] it was -0.208. The composite z-score in assay [18] was -0.494; in assay [19], -0.373; in assay [20] it was -0.144. The z-score was -0.993 (inactive) in [8]; 0.0957 (inactive) in assay [12]; -0.99 (inactive) in assay [13]; -0.787 (inactive) in assay [14]; 2.28 (inactive) in assay [16].
Consider `O=C(O)[C@H]1C[C@H]2C(=O)N[C@@H](Cc3ccccc3)C(=O)N2[C@H]1c1ccc(O)cc1`, for which the composite z-score in [1] is 1.01; in [2], 0.419; in assay [3], -0.0943; in assay [4], -0.769; in assay [5], -1.42; in assay [6], 0.511. In addition, the composite z-score in assay [7] was 1.24; in [9] it was 0.16; in assay [10], -0.136; in assay [11], 1.32; in assay [15], 2.54; in assay [17] it was -0.0572. Moreover, the composite z-score in assay [18] amounted to 0.108; in assay [19], 0.321; in assay [20], 0.064. Further, the z-score in [8] is 1.02 (inactive); in assay [12], -0.261 (inactive); in [13] it was -0.784 (inactive); in [14], -0.322 (inactive); in assay [16], 0.906 (inactive).
